Screens: PubChem, National Center for Advancing Translational Sciences (NCATS)
RXFP1 ag: activates the human relaxin receptor RXFP1; Potency, µM (doses to about 57.5 µM), usual class: activators; HEK293T-RXFP1 cAMP TR-FRET, 30 min; response scale: percent of porcine relaxin response, buffer zero; 370,000 compounds, 0.3% hits; AID 2676; active = well fitted activation curve with a large enough effect; inconclusive = small, poorly fitted or top-dose-only effect; note: nearly all actives have a fitted effect of over 60% in size
Target sequence (Q9HBX9 whole entry, looked up): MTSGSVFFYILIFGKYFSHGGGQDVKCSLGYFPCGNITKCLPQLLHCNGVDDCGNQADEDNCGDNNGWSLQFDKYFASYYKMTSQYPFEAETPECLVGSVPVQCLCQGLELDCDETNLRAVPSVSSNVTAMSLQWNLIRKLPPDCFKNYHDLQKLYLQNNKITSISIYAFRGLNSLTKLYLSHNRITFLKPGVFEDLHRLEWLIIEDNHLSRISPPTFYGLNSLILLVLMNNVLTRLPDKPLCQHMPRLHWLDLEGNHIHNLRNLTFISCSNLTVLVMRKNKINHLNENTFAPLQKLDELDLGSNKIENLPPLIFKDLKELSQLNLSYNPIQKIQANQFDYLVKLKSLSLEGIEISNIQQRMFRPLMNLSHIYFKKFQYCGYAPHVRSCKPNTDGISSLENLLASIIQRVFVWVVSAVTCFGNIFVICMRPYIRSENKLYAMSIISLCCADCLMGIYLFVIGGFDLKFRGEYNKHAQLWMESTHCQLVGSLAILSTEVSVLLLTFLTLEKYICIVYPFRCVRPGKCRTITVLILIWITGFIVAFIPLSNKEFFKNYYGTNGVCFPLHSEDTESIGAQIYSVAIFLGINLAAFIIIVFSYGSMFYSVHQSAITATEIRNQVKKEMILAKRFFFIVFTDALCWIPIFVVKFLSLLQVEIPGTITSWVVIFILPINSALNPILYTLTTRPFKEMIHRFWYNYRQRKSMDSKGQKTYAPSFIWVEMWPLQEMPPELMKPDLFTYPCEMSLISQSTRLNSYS
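HEK293 cells stably expressing RXFP1, treated 30 min at 37C with compounds plus PDE4 inhibitor Ro 20174; cAMP measured by HTRF TR-FRET. Normalized to buffer and 29 nM porcine relaxin; EC50 by Hill fit.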
Akt phos inh: blocks phosphorylation of Akt. activity change, % for hits at 50 µM. 360,000 compounds, 0.32% hits. Neuro2A IGF-stimulated pAkt S473 HTRF, 20 min; hits give low values; in the data active = activity change below about -80%; inconclusive = mostly about -51% to -80%
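Single-point screen (50 µM final compound) in Neuro2A cells stimulated 20 min with 6 nM IGF at 37 deg C. After lysis, Ser473-phosphorylated Akt read by HTRF (ex 330 nm, em 615/665 nm) as the 665/615 ratio.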
gsp ag: gsp mutant agonism | 340,000 compounds, 0.13% hits | gsp mutant cells, cAMP HTRF, 30 min | Potency, µM (doses to about 76.9 µM), actives largely listed as activators; active = well fitted activation curve with a large enough effect; inconclusive = small, poorly fitted or top-dose-only effect, or another doubt; inactive = no such curve, though single readings can be large or run the other way; cell line not stated here;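 note: phosphodiesterase inhibitor Ro 20-1724 added with compounds to block cAMP breakdown; nearly all actives have a fitted effect of over 60% in size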
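Cells stably selected in G418 were plated at 2000/well, grown 16-24 hr, then given compounds in DMSO with the PDE inhibitor […] (300 uM solution added) for 30 min at 37C; cAMP was read by HTRF.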
RXFP1 antag: blocks the human relaxin receptor RXFP1; HEK293-RXFP1, relaxin-stimulated cAMP HTRF, 30 min; hits give low values; activity change, negative = inhibition, % at 57.5 µM; 350,000 compounds, 0.59% hits; AID 1259400;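 active = activity change of -60% or lower, but not beyond a set lower limit; inconclusive = change between -60% and -40%, or beyond the set limit; inactive = change above -40%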
gsp antag: gsp mutant antagonism | 340,000 compounds, 0.4% hits | Potency, µM (series often up to 76.9 µM), usual class: inhibitors | gsp-mutant cells, cAMP HTRF, 30 min; calls by dose curve; cell line not stated here;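 note: intracellular cAMP measured with PDE inhibitor Ro 20-1724 present during compound exposure; nearly all actives have a fitted effect of over 65% in size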
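Cells in G418 medium, seeded 16-24 h, 37C; buffer exchange to DPBS + 1 mM CaCl2, 0.5 mM MgCl2, 0.05% BSA; cpds in DMSO + […] (300 uM stock), 30 min 37C; HTRF cAMP detection.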
Of the large screens only hits and unclear results are named; the others gave an inactive call. This is a sample that favours compounds with a hit; in the whole collection about 1.2% have one here.

Cc1cccc(CNC(=O)c2oc3c(c2C)-c2nn(Cc4ccccc4Cl)cc2CC3)c1	RXFP1 antag -66 (no result: Akt phos inh, gsp ag, gsp antag)
COc1cc(/C=N/N2CCN(c3ccccc3)CC2)cc(OC)c1OC(C)=O	gsp antag 32µM
O=C(c1ccc2c(=O)n3c(nc2c1)CCCCC3)N1CCCCC1	RXFP1 antag -108
Cc1ccc(N2C(=O)CS(=O)(=O)C23C(=O)N(Cc2ccccc2C)c2ccccc23)cc1Cl (stereo unspecified)	none (no result: Akt phos inh, gsp ag, RXFP1 antag, gsp antag)
O=C(Nc1ccccc1C(=O)O)c1ccc(NC(=O)c2ccc(Br)o2)cc1	gsp antag 35µM
CCOc1ccc(CCNC(=O)c2cc3c(s2)-c2ccccc2OC3)cc1OCC	none (no result: Akt phos inh, gsp ag, RXFP1 antag, gsp antag)
Cc1ccc(S(=O)(=O)N(C)CC(=O)Nc2ccc(C)cn2)cc1	none
CC(=O)Nc1ccc2c3c(cccc13)C(=O)N(c1ccccc1)C2=O	gsp ag 35µM
CCCCCCn1c(C)nc2c(c1=O)c1nc3ccccc3nc1n2/N=C/c1ccco1	Akt phos inh -108%
O=C(c1ccco1)N(CCC(c1ccccc1)c1ccco1)Cc1ccc(F)cc1 (stereo unspecified)	none
O=C1c2cccnc2C(O)N1Cc1ccc(F)cc1 (stereo unspecified)	Akt phos inh -95%
Cc1cccc(C(=O)Nc2cccc3cccnc23)c1	none
CC1CCc2nc(NC(=O)CN3CCN(c4ccc(F)cc4)CC3)sc2C1 (stereo unspecified)	none
O=S(=O)(c1ccc(Oc2ccc(Br)cc2)cc1)N1CCOCC1	Akt phos inh -113%
CCCc1ccccc1OCCNS(=O)(=O)c1cc2c(cc1C)OCC(=O)N2	RXFP1 antag -62
COc1ccc(-c2cc(C(=O)NCc3ccc(Cl)cc3)no2)cc1OC	Akt phos inh -92%
COc1ccc(Nc2cc(O)c3ncccc3c2)cc1	none (no result: Akt phos inh, gsp ag, RXFP1 antag, gsp antag)
Cc1ccc(CS(=O)(=O)c2ncc(Cl)c(C(=O)Nc3nnc(C(C)C)s3)n2)cc1	RXFP1 antag -93, gsp antag 18µM
Cc1cccc(Cn2cc(S(=O)(=O)c3ccccc3)c(=O)c3cc(F)c(N4CCOCC4)cc32)c1	none (no result: Akt phos inh, gsp ag, gsp antag)
COc1cc(OC)c(NC(=O)c2cc3ccccc3cc2O)cc1Cl	gsp antag 32µM (no result: RXFP1 ag)
CCOC(=O)C1CCN(C(=O)C2CCN(C3=NS(=O)(=O)C(c4ccc(C)cc4)=C3CC)CC2)CC1	none (no result: Akt phos inh, gsp ag, gsp antag)
CCOc1ccc(NC(=O)c2ccc(N3CC4CC(C3)c3cccc(=O)n3C4)c(NC(=O)CCN3CCOCC3)c2)cc1 (stereo unspecified)	none
CCc1ccccc1N(CC)C(=O)Cn1nc(Cc2ccncc2)c2ccccc2c1=O	none (no result: Akt phos inh, gsp ag, gsp antag)
COc1cccc(-c2nc(SCc3cccc(Br)c3)n3[nH]c(=O)cc3n2)c1	none (no result: Akt phos inh, gsp ag, gsp antag)
Cc1ccc(Nc2c(-c3ccc(N(C)C)cc3)nc3ccccn23)cc1	none (no result: Akt phos inh, gsp ag, gsp antag)
CCC1=C(c2ccc(C)cc2)S(=O)(=O)N=C1N1CCC(C(=O)NCc2ccc(N(C)C)cc2)CC1	none (no result: Akt phos inh, gsp ag, gsp antag)
CCCn1c(=S)[nH]c2cc(C(=O)N(CCO)Cc3ccccc3)ccc2c1=O	RXFP1 antag -75
Cc1cccn2c(=O)c(/C=C3\SC(=S)NC3=O)c(NCCCN3CCOCC3)nc12	RXFP1 ag 5µM, gsp ag 10µM
CC1(C)CC(C(CCN(Cc2ccccc2)C(=O)c2ccco2)c2ccc(F)cc2)CCO1 (stereo unspecified)	gsp antag 28µM
O=C1C(=O)N(CCCN2CCOCC2)C(c2ccc(F)cc2)/C1=C(\O)c1ccc2c(c1)OCCO2 (stereo unspecified)	RXFP1 ag inconclusive, gsp ag 32µM
COCCCNC(=O)c1ccc(-c2nc(CS(=O)(=O)c3ccc(C)cc3)c(C)o2)cc1	none (no result: Akt phos inh, gsp ag, gsp antag)
CC[n+]1c(/C=C/c2ccc(OC)c(OC)c2)ccc2ccccc21	none
CCCN1C(=O)/C(=C/c2c(NCCCOCC)nc3c(C)cccn3c2=O)SC1=S	none
COc1ccc(C2/C(=C(\O)c3ccc4c(c3)OCCO4)C(=O)C(=O)N2Cc2cccnc2)cc1 (stereo unspecified)	RXFP1 ag inconclusive, gsp ag inconclusive (no result: Akt phos inh)
O=C(Nc1nc2cc3c(cc2s1)OCCO3)C1CCCCC1	gsp ag inconclusive, RXFP1 antag -68
COC(=O)c1cc(Br)c(=O)n(-c2nccs2)c1	RXFP1 ag 16µM, Akt phos inh inconclusive, gsp ag 14µM
COCCCNC(=O)c1oc2c(c1C)-c1nn(Cc3cccc(Cl)c3)cc1CC2	none (no result: Akt phos inh, gsp ag, gsp antag)
COc1cc(C(C#N)N2N=C(c3ccccc3)CC2c2ccccc2)ccc1O (stereo unspecified)	Akt phos inh -113%
Oc1c(Br)cc(Br)cc1/C=N/NC(=S)N[C@H]1CC2C=CC1C2 (stereo partly specified)	RXFP1 antag -72
